Yeast superoxide: yeast age-related superoxide inhibition as caloric restriction mimetic | AID 2690 | superoxide response (% of plate mean), % at 10 µM | actives 0.18% (n = 330,000) | S. cerevisiae aged cells, superoxide DHE fluorescence; active compounds read low;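 active = superoxide response under a set limit, about three screen SD below normal, cut at about 65% in these data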;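 also: yeast aged for seven days with compound at 30 °C before DHE staining; 100% = average MFI of all compound-treated wells on the plate with controls excluded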
HSV augment: HSV replication enhancement | HSV replication augmentation in cells, fold increase | maximum fold increase | actives 0.005% (n = 220,000) | AID 1956; in the data active = maximum fold increase above about 1.5; tested in PC3 cells
V-ATPase pHluor: alters yeast V-ATPase proton transport | S. cerevisiae, pHLuorin cytosolic pH fluorescence | response, % at 10 µM | actives 0.37% (n = 350,000) | AID 504577; in the data active = response mostly above about 7.3%, no sharp cut-off; inactive = mostly below about 5.4%; also: actives read high
pCIP destab: compounds decreasing mouse p/CIP protein stability; Q05BA5; decrease of EGFP signal, % at 10 µM; actives 0.01% (n = 290,000); F442A p/CIP-EGFP cells, EGFP fluorescence, 16 h; AID 1984;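 active = EGFP signal decrease of at least 30% at 10 µM or well 3 SD below plate mean, unless failing retest; inactive = the rest, including hits failing retest or dose response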
Cardio protect: myocardial damage modulation in H9c2 cells | H9c2 cardiomyocytes, H2O2 injury protection, ATPLite, 2 h | protection from H2O2 cell death, % at 20 µM | actives 0.63% (n = 360,000) | AID 588492;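 active = compounds giving at least 50% protection of heart cells from peroxide-induced death in the single-dose screen, raw or plate-pattern-corrected value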;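 also: 0% = DMSO wells with peroxide and 100% = DMSO wells without peroxide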
beta cell repl: MIN6 beta-cell proliferation induction; actives 0.29% (n = 330,000); MIN6 cells proliferation, ATPlite luminescence, 48 h; cells starved in 0.2% serum; 100% = growth in 10% serum; proliferation, % at 10 µM; AID 2380;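 active = compounds whose signal lies at least 3.5 SD above the mean of all wells on their plate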;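 also: 0% = DMSO-treated cells in low-serum medium and 100% = 10% serum control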
* hit, by the source's call; i = inactive; ? = inconclusive; nt = no result given. Hits are enriched below; roughly 1.4% of the tested compounds scored in any of these assays.

SMILES | Yeast superoxide | HSV augment | V-ATPase pHluor | pCIP destab | Cardio protect | beta cell repl
O=C(c1cccc(S(=O)(=O)Nc2ccc(F)cc2)c1)N1CCC1 | 122 | nt | -2 | nt | -4 | 4
O=C(Nc1ccc(Cl)cc1C(=O)NCCN1CCOCC1)c1ccc(Cl)cc1Cl | 102 | i | 5 | -4 | 1 | -3
CCOc1ccccc1N1CC(O)=C(c2nc3ccccc3s2)C1=N | 114 | i | 5 | -2 | 95* | -2
CN(C)c1ccc(/C=C/CNC[C@H]2O[C@@H](n3ccc(N)nc3=O)[C@H](O)[C@@H]2O)cc1 | nt | nt | 0 | nt | 6 | nt
C/C(=N\OCC(=O)N/N=C/c1ccc(C)cc1O)c1cccs1 | 99 | i | -2 | 4 | 64* | -6
O=C(N/N=C/c1cc(Cl)cc([N+](=O)[O-])c1O)c1ccccc1NS(=O)(=O)c1cccs1 | 120 | i | 0 | -8 | 50* | -3
O=C(/C=C/c1ccccc1Cl)c1ccccc(=O)c1O | 110 | i | 0 | -2 | 70* | nt
CCCCNC(=O)c1cn(-c2ccc(OCC)cc2)c(=O)c2cc(OC)c(OC)cc12 | 97 | i | -4 | -4 | 65* | -2
O=C(CSc1nnc2ccccn12)NNC(=O)c1ccccc1F | 74 | nt | -6 | nt | -1 | -3
O=C(CCc1nc2ccccc2c(=O)[nH]1)Nc1ccc(Cl)c(Cl)c1 | 97 | i | 0 | -11 | 60* | -2
O=C(NCc1ccc2c(c1)OCO2)c1n[nH]c(=O)c2ccccc12 | 103 | i | 0 | 4 | 68* | 1
O=C(N/N=C/c1cn(-c2ccccc2)nc1-c1cccnc1)c1ccc(F)cc1 | 110 | i | 3 | -4 | 71* | 0
CS(=O)(=O)c1ccc(C(=O)OCC(=O)c2ccc(Cl)s2)cc1 | 95 | nt | -6 | nt | 2 | -2
CC(=O)c1cccc(NC(=O)CSc2ccc(-c3ccccn3)nn2)c1 | 94 | nt | -3 | 2 | 36 | -5
COC(=O)N1C(=O)[C@](c2ccccc2)(C2CCCCC2)N1C(=O)OC | 92 | nt | 1 | 3 | 56* | -7
Cc1c(O)ccc2c(-c3ccccc3)cc(=O)oc12 | 104 | nt | 2 | -4 | 84* | 1
CNc1c(NC(=O)C2CCC(C)CC2)c(=O)oc2ccccc12 (configuration not stated) | 141 | nt | 7 | 6 | 6 | -4
O=c1c2ccccc2nc2c3ccccc3c(NCc3ccccn3)nn12 | 107 | i | -1 | 1 | 47 | -1
COc1ccc(OC)c(CNC(=O)C2CCC(=O)N2C(C)C)c1 (configuration not stated) | 136 | nt | 0 | -3 | 1 | 4
C/C(=N\NC(=O)c1ccc(Cl)cc1)c1cccs1 | nt | i | 12* | -23 | -22 | nt
CCSc1nc(-c2cccnc2)ccc1C#N | 84 | i | 1 | -11 | 6 | 2
COc1cccc(C2c3c(C)nn(-c4ccc([N+](=O)[O-])cc4)c3N=C3C(=O)Nc4ccccc4N32)c1 (configuration not stated) | 97 | i | -1 | -15 | 56* | -7
CCC(C)NC(=O)Cc1ccc(-c2ccccc2)cc1 (configuration not stated) | 103 | i | 88* | 6 | -2 | -2
O=C(CNC(=O)c1nc[nH]c1C(=O)NCC(=O)OCc1ccccc1)OCc1ccccc1 | 105 | nt | 1 | -2 | 96* | 1
O=C(COc1ccccc1C(=O)N/N=C\c1ccc(O)c(O)c1)N/N=C/c1ccc(O)c(O)c1 | 100 | nt | 1 | -21 | 54* | -3
SMILES | Yeast superoxide | HSV augment | V-ATPase pHluor | pCIP destab | Cardio protect | beta cell repl
CN(C(=O)CCc1nc2ccccc2c(=O)[nH]1)C1CCS(=O)(=O)C1 (configuration not stated) | 96 | nt | -2 | nt | 76* | -6
COc1ccc(-c2cc(C(F)(F)F)n3nc(C(=O)N4CCN(C(=O)c5ccco5)CC4)cc3n2)cc1 | 98 | nt | -4 | -2 | 55* | -1
O=C(O)c1cccc(-n2sc3ccccc3c2=O)c1 | 98 | nt | -23 | nt | 78* | -3
COc1ccc2[nH]c(=O)c(CN(CC3CCCO3)S(=O)(=O)c3ccccc3)cc2c1 (configuration not stated) | 87 | i | -2 | -10 | 31 | 0
CC(C)Cc1nc2oc3c(NCC4CCCO4)ncnc3c2c2c1CCC2 (configuration not stated) | 94 | i | -4 | -16 | 73* | -6
O=c1c(Cc2c(F)cccc2Cl)c(O)ccn1CCCN1CCOCC1 | 95 | i | 6 | -7 | 5 | -2
Cc1ccc2c(C)nc(Nc3nc(CSc4nc5ccccc5[nH]4)cc(=O)[nH]3)nc2c1 | 100 | i | -2 | -17 | 69* | -4
COc1ccc2[nH]c3c(c2c1)CCNC3C1CC=C(C)CC1 (configuration not stated) | 97 | i | 1 | -10 | 16 | -5
COc1cc(C2C(C#N)=C(N)OC3=C2C(=O)CC(C)(C)C3)cc2c1OCO2 (configuration not stated) | 99 | nt | -1 | nt | 1 | -2
CCc1nc2c(OCc3ccc(F)c(F)c3)cccn2c1N(C)C(=O)C1CC1 | nt | nt | nt | nt | 4 | nt
O=C(CCn1nc(-c2ccccc2)ccc1=O)N1CCN(c2ccccc2)CC1 | 104 | nt | -6 | -8 | 2 | 0
COc1cccc(/C=N/NC(=O)CNC(=O)c2cccs2)c1O | 103 | i | 1 | -9 | 63* | -5
O=C(NCc1ccco1)/C(=C/c1cccnc1)NC(=O)c1ccco1 | 93 | i | 0 | 1 | 2 | 1
O=C(O)C1C2CCC(O2)C1C(=O)Nc1ccc(OC(F)F)cc1 (configuration not stated) | 99 | nt | -2 | -8 | 7 | 4
O=C(CSc1ccc2ccccc2n1)N/N=C/c1ccccc1O | 98 | nt | 0 | 8 | 55* | -3
N#C/C(=C\c1ccc(O)c(O)c1)C(=O)c1ccc(O)c(O)c1 | 111 | nt | 1 | nt | 64* | -4
Cc1cccc(C)c1NC(=O)c1cn(-c2ccccc2)nc1-c1ccccc1 | 99 | i | 0 | 2 | 6 | -3
O=C(NCCc1ccccc1)c1ccc2nc3cc(Cl)ccc3c(=O)n2c1 | 86 | nt | -1 | -3 | 1 | -3
O=C(c1cnn2c(C(F)(F)F)cc(-c3cccs3)nc12)N1CCCC1 | 104 | i | 1 | -28 | 3 | -1
COc1ccc(S(=O)(=O)N2CCOCC2)cc1C(=O)N1CCCC1 | 85 | nt | 1 | 2 | -7 | 1
COC(=O)c1ccc(N)c(N=CC2=C(O)CC(C)(C)CC2=O)c1 | 100 | ? | 0 | -40 | 58* | 0
N#CC1(NC(=O)CSc2nnc(Nc3ccccc3F)s2)CCCC1 | 95 | nt | -2 | nt | -2 | -6
COc1ccccc1N1CCN(C(=O)c2ccc3nc(-c4ccco4)c(-c4ccco4)nc3c2)CC1 | 102 | i | 1 | -10 | 64* | -2

Compound activity from PubChem.
